# From PubChem BioAssay
# Platelet DG rel – inhibitors of platelet dense granule secretion, primary screen, cell-based, MLPCN, human platelets; human platelet-rich plasma, SFLLRN dense granule ATP release, luminescence; AID 1663, 2009; inhibition, %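 (compounds screened at 7.5 µM in platelet-rich plasma)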; hit rate 0.22% among 300,000;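 active means mean replicate score, as percent of positive control, at or above 50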
# NTR1 agonist – agonists of human NTR1, primary screen, imaging, U2OS cells, beta-arrestin-GFP, high content | activation, % at 20 µM | hit rate 0.17% among 330,000 | NTR1-U2OS beta-arrestin-GFP spot imaging, agonist mode;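 active means activation at or above 40% of the spot to cytoplasm intensity ratio, with at least 20 cells analyzed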;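 further: 0% = DMSO without peptide and 100% = 100 nM NTR1 peptide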
# GRK2 inh – compounds blocking aptamer binding on GRK2 – biochemical, human GRK2, bead flow cytometry, HTS, primary screen. FAM-aptamer displacement from GRK2. inhibition of aptamer binding, % at 10 µM. hit rate 0.59% among 330,000. AID 488847, 2010;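 active means inhibition of aptamer binding above 40%, roughly 3 SD of noise, on plates passing a quality check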;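 further: median bead fluorescence of bound FAM aptamer so fluorescent compounds give negative values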
# Target sequence (P25098 whole entry, looked up): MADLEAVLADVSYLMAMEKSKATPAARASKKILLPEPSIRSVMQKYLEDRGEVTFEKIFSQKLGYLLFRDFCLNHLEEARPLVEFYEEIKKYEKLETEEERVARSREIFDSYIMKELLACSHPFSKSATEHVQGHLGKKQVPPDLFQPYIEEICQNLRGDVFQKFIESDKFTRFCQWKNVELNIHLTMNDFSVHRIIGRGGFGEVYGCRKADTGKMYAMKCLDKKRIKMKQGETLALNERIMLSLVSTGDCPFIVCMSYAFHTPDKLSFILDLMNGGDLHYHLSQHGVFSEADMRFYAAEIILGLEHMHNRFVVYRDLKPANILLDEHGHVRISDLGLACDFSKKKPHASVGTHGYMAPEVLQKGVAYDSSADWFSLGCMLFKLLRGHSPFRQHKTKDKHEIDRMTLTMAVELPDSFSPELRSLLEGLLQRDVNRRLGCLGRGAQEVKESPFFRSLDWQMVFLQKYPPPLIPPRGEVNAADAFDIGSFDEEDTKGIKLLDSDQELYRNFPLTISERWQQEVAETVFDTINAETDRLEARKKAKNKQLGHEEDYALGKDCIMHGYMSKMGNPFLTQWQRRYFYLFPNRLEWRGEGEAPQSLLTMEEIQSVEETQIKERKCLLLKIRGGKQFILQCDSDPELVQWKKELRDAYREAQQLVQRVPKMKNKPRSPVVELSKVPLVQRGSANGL
# beta cell repl – inducers of MIN6 beta-cell proliferation, primary screen, ATP luminescence, uHTS. MIN6 cells proliferation, ATPlite luminescence, 48 h; cells starved in 0.2% serum; 100% = growth in 10% serum. proliferation, % at 10 µM. hit rate 0.29% among 330,000. AID 2380, 2010;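 active means compounds whose signal lies at least 3.5 SD above the mean of all wells on their plate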;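 further: 0% = DMSO-treated cells in low-serum medium and 100% = 10% serum control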
# The depositor's hits bear a star; ? = inconclusive; / = not tested or not shown. In the library only some 1.2% were active in any assay of this set; here they are far more common.
SMILES,Platelet DG rel,NTR1 agonist,GRK2 inh,beta cell repl
Cc1ccccc1CSc1ccc(S(=O)(=O)N2CCCC2)cn1,/,0.9,3.0,-0.3
COc1ccc(C(=O)Nc2ccc3[nH]ccc3c2)cc1,57.8*,0.8,2.0,-4.2
NC(=O)c1ccc[n+](Cc2ccccc2)c1,?,2.6,80.0*,0.6
Cc1ccc(C)n1Cc1ccc(C(=O)O)cc1,/,1.4,88.0*,3.3
O=[N+]([O-])/C=C/c1c(OCc2ccccc2)ccc2ccccc12,11.0,61.3*,0.0,-3.1
CN(C)c1ccc(N/C=C/C(=O)c2ccccc2)cc1,88.4*,2.4,0.0,-5.2
Cc1cc(-c2ccc(N=Nc3c(S(=O)(=O)O)cc4cc(S(=O)(=O)O)cc(N)c4c3O)c(C)c2)ccc1N=Nc1c(S(=O)(=O)O)cc2cc(S(=O)(=O)O)cc(N)c2c1O,/,1.0,98.0*,-6.7
O=C(Nc1cccc2c1C(=O)NC2=O)c1ccccc1[N+](=O)[O-],3.0,0.1,1.0,-2.4
O=c1oc(Nc2ccc(F)cc2)nc2ccccc12,69.8*,4.2,0.0,-4.0
Cc1noc(C)c1CSCC(=O)N(C)CC(=O)Nc1ccc(F)c(F)c1F,1.7,3.5,1.0,-1.3
O=C(OCCCCN1C(=O)c2ccccc2C1=O)c1ccc(S(=O)(=O)N2CCCC2)cc1,58.0*,1.4,0.0,-5.0
CCC(C)(C(=O)NC1CCCCC1)N(C(=O)Cc1cccs1)c1ccccc1 (configuration not stated),-6.7,3.5,2.0,1.9
COCCOC(=O)c1c(NC(=O)COC(=O)Cc2cccc(OC)c2)sc(C(N)=O)c1C,2.6,1.8,83.0*,-2.8
Nc1c(/C=C2/C=CC(=O)C(O)=C2)c(=O)nc2sc(CC(=O)N3CCCC3)nn12,15.5,0.4,10.0,-1.2
O=C1C=C(c2ccccc2)C(=O)N1Nc1ccccc1,61.2*,16.3,0.0,-3.0
CC(=O)Nc1ccc(S(=O)(=O)NCC2CCC(C(=O)N3CC(C)CC(C)C3)CC2)cc1 (configuration not stated),5.1,0.2,0.0,-0.7
CCC(/C=C1\Sc2ccc(OC)cc2N1CCO)=C\c1sc2ccc(OC)cc2[n+]1CCO,/,0.2,100.0*,-2.8
COc1cc(C(c2sc3nc(C)nn3c2O)N2CCOCC2)cc(OC)c1OC (configuration not stated),67.1*,3.2,0.0,-0.3
COc1cc(/C=C(\C#N)C(=O)Nc2ccc(C(=O)O)cc2)ccc1OC(=O)c1cccc(F)c1,2.2,3.9,42.0*,-1.2
O=C(c1ccc2c3n(nc2c1)-c1ccccc1CO3)N1CCCCC1,20.1,0.7,2.0,-5.2
CCCCCCOC(=O)C[N+](C)(C)CCOC1CC2CCC1(C)C2(C)C (configuration not stated),0.9,40.2*,0.0,-6.3
CCN1C(=O)[C@H]2[C@@H](c3ccc(-c4ccccc4)cc3)N3CCC[C@@]3(C(=O)OC)[C@H]2C1=O,-3.3,0.0,/,-2.1
C=CCN1C(=O)/C(=C2/Sc3ccccc3N2C)SC1=Nc1c(C)n[nH]c1C,52.6*,-1.1,1.0,1.5
O=C(O)CC1(CC(=O)Nc2ccc3ccccc3n2)CCCCC1,3.7,-1.1,4.0,1.1
COc1ccccc1CNC(=O)Cn1cc([N+](=O)[O-])ccc1=O,20.2,-0.7,2.0,1.8
SMILES,Platelet DG rel,NTR1 agonist,GRK2 inh,beta cell repl
COc1cccc2c1NC(C(=O)O)C1CC=CC21 (configuration not stated),35.1,4.0,100.0*,3.2
COc1ccc2nc(C)cc(N/N=C/c3cccc(OC)c3O)c2c1,-23.3,41.3*,0.0,-4.9
c1ccc(CN2CCN(c3nc(NCc4ccco4)c4ccccc4n3)CC2)cc1,-0.9,44.2*,1.0,-5.3
N/C(=N\N=C\c1ccc(O)c(O)c1)c1nonc1N,104.8*,-1.0,4.0,-3.6
Cc1c(NC(=O)CSC(=S)N2CCCC2)c(=O)n(-c2ccccc2)n1C,?,-0.1,0.0,-3.9
O=C(CSc1nnc2c(Cl)cc(Cl)cn12)N1CCN(c2ccc(F)cc2)CC1,21.1,1.6,1.0,-3.5
CCOc1cccc(CN(CC)CC2CCCN(CCc3cccc(OC)c3)C2)c1O (configuration not stated),-6.0,0.2,1.0,-4.2
CCN(CC)S(=O)(=O)c1ccc(Cl)c(NC(=O)COC(=O)/C=C/c2ccc(O)c(OC)c2)c1,0.4,4.1,100.0*,-2.0
COc1ccccc1OC(=O)CCN1c2ccccc2Sc2ccccc21,4.1,1.2,0.0,-2.9
Cn1cc(CN(CCO)Cc2cccs2)c(-c2cccc(Cl)c2)n1,57.5*,1.1,0.0,-1.2
CCOC(=O)c1c(C)[nH]c(C(=O)CN(C)CC(=O)Nc2ccccc2Cl)c1C,/,3.1,0.0,-6.2
COc1ccc(CO/N=C/c2c(C)[nH]c(=O)[nH]c2=O)cc1,72.1*,-0.5,1.0,-2.3
CCc1cc(Cn2nc(-c3ccccc3)cc2C(=O)NCc2ccc(C)cc2)on1,-2.3,-1.3,4.0,-6.2
N/C(=N\OC(=O)c1ccccc1)c1ccccn1,15.2,-0.1,0.0,-5.5
Nc1ncnc2c1ncn2[C@@H]1O[C@H](CO)[C@@H](O)[C@H]1O,80.9*,4.0,0.0,1.1
CCSc1nc2ccccc2c(=O)n1Cc1ccc(F)cc1,-2.0,3.3,1.0,-3.5
COc1ccc(C(c2sc3nc(C)nn3c2O)N2CCC3(CC2)OCCO3)cc1 (configuration not stated),/,-0.4,3.0,-1.1
COc1cccc2oc3ccc(C#Cc4ccccn4)cc3c(=O)c12,62.2*,6.1,4.0,-3.7
O=C(O)CCCCN1C(=O)/C(=C\c2ccc(OCc3ccccc3)c(OCc3ccccc3)c2)SC1=S,7.7,3.0,100.0*,-6.2
COc1ccc2c(c1)CCc1c-2nc2ccccc2c1N1CCOCC1,-5.0,7.1,0.0,-6.3
CCCOc1ccc2c(c1)C(=NN=C(N)N)c1cc(OCCC)ccc1-2,7.1,79.8*,0.0,-6.8
Cc1nc2cc(-c3ccccc3)sc2c(=O)n1N,89.7*,-2.0,0.0,-5.1
C[C@@H]1CC=C[C@H]2[C@H]1C(=O)N(Cc1ccccc1)[C@H]2c1ccc2ccccc2c1,7.5,4.1,2.0,-8.0
O=C1NC(=Nc2ccccc2)c2c1cccc2[N+](=O)[O-],-4.1,1.9,3.0,0.0*
CN(c1ncnc(N)c1[N+](=O)[O-])C1CCS(=O)(=O)C1 (configuration not stated),-3.5,-0.4,0.0,0.3
O=C(CSc1nnc(NC(=O)c2ccccc2Cl)s1)Nc1ccc2c(c1)oc1ccccc12,10.8,51.0*,1.0,0.0
CC(C)(C)OC(=O)[C@H](Cc1ccccc1)NC(=O)c1nc[nH]c1C(=O)NCCCCCN,-10.5,15.5,0.0,-1.1
CC(C)(C)OC(=O)[C@H](Cc1ccccc1)NC(=O)c1nc[nH]c1C(=O)N[C@@H](Cc1ccccc1)C(=O)OC(C)(C)C,-1.2,39.3,4.0,-8.4
O=C(O)CCCN1C(=O)/C(=C/C=C/c2ccco2)SC1=S,-10.0,0.7,100.0*,-2.8
